High-throughput results as filed in PubChem.
Only some compounds are listed: those with a hit (about 7.4% of all), similar ones and a draw of the others.
NIH3T3 tox – Cytotoxic Profiling in NIH 3T3 Cell Line of Diverse Libraries Using Quantitative High-Throughput Screening; NIH 3T3 viability, CellTiter-Glo ATP luminescence, 48-72 h; Potency, µM (doses to about 96.7 µM), for the others: at the top dose activity change, negative = cytotoxicity, actives largely listed as inhibitors; 94,000 tested, 4.3% active; further: nearly all actives have a fitted effect of over 55% in size
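Cytotoxicity was measured by CellTiter-Glo ATP luminescence after 48 or 72 h compound exposure at 37 °C. Mouse NIH 3T3 fibroblasts were seeded at 400 cells/well and dosed by 23 nL pin transfer.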
hNpr1 antagonist – Natriuretic polypeptide receptor (hNpr1) antagonism - Primary qHTS. Atrial natriuretic peptide receptor 1 (Homo sapiens), P16066. HEK293 hNpr1 GloSensor cGMP, ANP-stimulated luminescence. Potency, µM (titrated, usually from 46.3 µM), without a hit: at the highest dose activity change, negative = inhibition, hits mostly inhibitors. 76,000 tested, 1.6% active. AID 1347048, 2019; calls by dose curve; further: nearly all actives have a fitted effect of over 60% in size
Target sequence (P16066 whole entry, looked up): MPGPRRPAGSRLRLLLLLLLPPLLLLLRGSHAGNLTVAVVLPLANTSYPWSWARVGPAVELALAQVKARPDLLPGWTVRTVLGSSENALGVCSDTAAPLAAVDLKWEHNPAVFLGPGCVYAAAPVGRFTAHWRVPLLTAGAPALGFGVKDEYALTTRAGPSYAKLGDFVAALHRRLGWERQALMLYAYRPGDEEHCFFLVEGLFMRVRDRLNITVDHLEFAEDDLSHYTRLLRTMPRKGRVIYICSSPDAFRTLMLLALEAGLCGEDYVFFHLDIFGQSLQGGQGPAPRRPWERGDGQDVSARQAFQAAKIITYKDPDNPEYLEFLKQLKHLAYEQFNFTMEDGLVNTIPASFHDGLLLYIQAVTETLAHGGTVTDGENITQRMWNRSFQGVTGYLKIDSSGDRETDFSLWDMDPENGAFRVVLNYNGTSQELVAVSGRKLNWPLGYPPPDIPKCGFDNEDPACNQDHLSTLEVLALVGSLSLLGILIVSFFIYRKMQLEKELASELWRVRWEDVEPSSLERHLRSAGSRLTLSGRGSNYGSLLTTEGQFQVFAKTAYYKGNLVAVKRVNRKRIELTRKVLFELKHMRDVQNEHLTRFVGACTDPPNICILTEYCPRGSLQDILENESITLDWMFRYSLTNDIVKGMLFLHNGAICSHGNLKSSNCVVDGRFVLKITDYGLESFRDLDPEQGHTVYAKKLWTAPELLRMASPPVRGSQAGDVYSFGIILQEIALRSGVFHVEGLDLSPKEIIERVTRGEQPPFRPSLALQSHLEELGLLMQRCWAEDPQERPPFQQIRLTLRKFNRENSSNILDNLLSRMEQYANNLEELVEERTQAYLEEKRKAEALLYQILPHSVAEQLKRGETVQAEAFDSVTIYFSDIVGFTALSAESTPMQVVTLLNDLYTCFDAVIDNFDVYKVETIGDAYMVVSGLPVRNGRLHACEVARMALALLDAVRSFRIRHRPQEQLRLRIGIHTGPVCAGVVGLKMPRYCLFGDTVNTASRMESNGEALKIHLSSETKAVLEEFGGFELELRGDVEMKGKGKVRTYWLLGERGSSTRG
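Compound pre-incubated 30 min at room temperature on GloSensor-loaded HEK293 cells stably carrying hNpr1 and the pGS-40F cGMP biosensor. Stimulation uses hNppA at 0.1 nM final; luminescence is taken at baseline and 20 min post-agonist.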
HEK293 tox – Cytotoxic Profiling in HEK 293 Cell Line of Diverse Libraries Using Quantitative High-Throughput Screening; HEK 293 viability, ATP luminescence (CellTiter-Glo), 48-72 h; Potency, µM (top dose mostly 115 µM), inactives show at the top dose activity change, negative = cytotoxicity, most hits filed as inhibitors; 94,000 tested, 6.6% active; further: nearly all actives have a fitted effect of over 60% in size
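250 HEK 293 cells/well; compound by pintool; incubated 48 or 72 hr at 37 degree Celsius; CellTiter-Glo added, 10 min RT, luminescence imaged.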
SNCA expr inh – Primary qHTS assay for inhibitors of alpha-synuclein gene (SNCA) expression; 140,000 tested, 0.17% active; AID 1671194, 2021; Potency, µM (doses to about 57.2 µM), without a hit: at the top dose activity change, negative = inhibition, hits mostly inhibitors; HEK-293 SNCA-luciferase knock-in, luminescence, 24 h;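 further: plate controls were DMSO cells for no effect and cell-free wells for full effect; nearly all actives have a fitted effect of over 45% in size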
Luciferase inh – Firefly luciferase inhibition profiling of diverse chemical library using quantitative high-throughput screening; Luciferin 4-monooxygenase (Photinus pyralis), P08659; purified P. pyralis luciferase, luminescence, biochemical; Potency, µM (titrated, usually from 115 µM), most hits filed as inhibitors; 76,000 tested, 2.5% active; further: nearly all actives have a fitted effect of over 65% in size
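FLuc 10nM, D-luciferin 10uM, ATP 10uM, Mg acetate 10mM, Tris acetate pH 7.5, Tween/BSA; cpd qHTS; enzyme added last; CCD luminescence.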
SNCA viab count – GF-AFC viability counterscreen for inhibitors of alpha-synuclein gene (SNCA) expression; HEK-293-SNCA-luc viability, GF-AFC fluorescence, 24 h; Potency, µM (highest dose often 57.1 µM), without a hit: at the top dose activity change, negative = cytotoxicity, hits mostly cytotoxic; 150,000 tested, 0.12% active;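 further: 0% = DMSO-treated cells and -100% = medium-only wells without cells; nearly all actives have a fitted effect of over 30% in size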
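HEK-293-SNCA-luc cells (1500/well) plated 24 h, then exposed 24 h to a dilution series; GF-AFC added 30 min at 37C, fluorescence 405/540 nm; normalised to medium-only and DMSO wells, Hill fit.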
* = called active by the depositor; i = inactive; ? = inconclusive; / = no result given; [ ] = remark or other dose. Unless noted, the call rests on the fitted dose curve; in most records, active means well fitted curve in the direction sought with a large enough effect; inconclusive means small, poorly fitted or top-dose-only effect, or another doubt; inactive means no such curve, though single readings can be large; an effect the other way counts as inactive or inconclusive. Unless noted, on the % scale 0 is the no-effect control and ±100 the full control effect; potency means the concentration at half of the fitted maximal effect.

SMILES | NIH3T3 tox | hNpr1 antagonist | HEK293 tox | SNCA expr inh | Luciferase inh | SNCA viab count
COc1ccccc1CNC(=O)C1CCCN(c2nccc(Nc3ccccc3OC)n2)C1 (stereo not given) | 35.5µM* | / | ? | -22.6% | / | 0.5%[12.5 µM]
Cc1ccc(C2Cn3nnc(C(=O)N4CCC(C(=O)NCc5ccccc5)CC4)c3CO2)cc1 (stereo not given) | -8.5% | 2.6% | 2.9% | 44.0% | 39.8µM* | -0.1%
Cc1cccc(-n2ncc3c2CCCC3NC(=O)C2(C)CCNCC2)c1C (stereo not given) | -25.5% | 4.0% | -26.2% | -15.6% | i | 3.0%
Cc1noc2c(NCc3cccnc3)cc(-c3cccc(C(F)(F)F)c3)nc12 | 79.4µM* | -4.9%[70.6 µM] | 100µM* | -24.3%[87.6 µM] | i | -13.6%[87.6 µM]
Cc1ccc(CN2CCC(N3CCCNC3=O)CC2)cc1 | -19.0%[138 µM] | 1.4%[70.6 µM] | -20.6%[172 µM] | 6.4%[87.6 µM] | i | 5.5%[87.6 µM]
O=C1NCCCCCCN(Cc2ccc(F)cc2F)[C@H]2CCC[C@@H]12 | ? | -6.1% | ? | ? | i | -7.6%
CN(C)c1ccc(C(=O)N2CCC(Cc3nc(-c4cnccn4)no3)CC2)cc1 | -28.4% | -12.2% | -6.9% | -20.5% | i | 10.4%
Cc1ccsc1C(=O)N1CCC2(CC1)CC(N(Cc1ccc(F)cc1)C1CC1)CCO2 (stereo not given) | ? | -25.0% | ? | -18.9% | i | 1.7%
CN(Cc1cccnc1)c1ccc2ncc(Nc3ccc4c(c3)OCO4)n2n1 | ? | -30.2%[70.6 µM] | ? | -14.0%[87.6 µM] | i | ?
Cc1nn(C)c2ncnc(N3CCC4(C3)C(=O)N(CC(N)=O)c3ccccc34)c12 (stereo not given) | -13.8% | 4.4% | -3.8% | ? | i | -6.6%
COc1ccccc1-c1nc2nccc(-c3ccco3)n2n1 | -15.0% | 3.5% | 3.7% | 11.2% | ? | -4.4%
O[C@@H]1C[C@@H](c2nc(-c3ccccc3)no2)N(Cc2cc3ccccc3o2)C1 | ? | 1.5%[70.6 µM] | ? | 145.8%[87.6 µM] | 39.8µM* | -1.9%[87.6 µM]
COc1cc(NC(=O)c2cc3c(N4CCSCC4)nc(C)cn3n2)cc(OC)c1OC | ? | -24.9% | 35.5µM* | 7.2% | i | -9.2%
COc1ccccc1NC(=O)c1cc2c(N3CCSCC3)nc(C)cn2n1 | -10.1% | 1.8% | 50.1µM* | -5.7% | i | 3.1%
CNC(=O)c1cc(C)nc2onc(C3CCCN(C(=O)C4CC4)C3)c12 (stereo not given) | -8.4% | / | -2.3% | / | / | /
COc1ccc(-c2cc(N3CCCC(NC(=O)c4ccccn4)C3)n[nH]2)cc1 (stereo not given) | -26.0% | -12.7% | ? | -1.7% | ? | -21.2%
C=CCNC(=O)c1coc(COc2ccc3c(c2)C(c2cccc(F)c2)N(C(=O)C2CC2)CC3)n1 (stereo not given) | ? | -16.5% | ? | -12.6% | i | 2.8%
COc1ccc(-c2cc(N3CCCC(NC(=O)c4ccc(F)c(F)c4)C3)n[nH]2)cc1 (stereo not given) | ? | -21.3% | ? | 35.1% | ? | -19.7%
CC(C)c1ccccc1NC(=O)Cn1ccn2nc3c(c2c1=O)CCCCC3 | ? | -3.0% | 39.8µM* | -6.0% | i | 0.6%
COc1ccc(C(=O)NC2CCCN(c3cc(-c4ccccc4)[nH]n3)C2)cc1 (stereo not given) | ? | 0.0% | ? | 55.9% | 25.1µM* | -5.6%
COCCCNC(=O)C1CCCN(c2nccc(Nc3ccccc3OC)n2)C1 (stereo not given) | -37.5% | / | -14.8% | -7.6% | / | -5.8%[12.5 µM]
COc1ccc(-n2nc(C)c([C@@H]3C=C[C@@H](NC(=S)NCC(C)C)C3)c2C)cc1 | ? | 28.2µM* | 28.2µM* | 66.8%[87.6 µM] | 15.8µM* | -26.2%[87.6 µM]
COc1ccc(CNC(=O)C[C@@H]2CCNC[C@@H]2Cc2cc(-c3ccc(F)cc3)on2)cc1 | ? | -6.3% | 79.4µM* | -8.2% | i | 10.5%
Cc1ccc2nc(C(C)NC(=O)c3cnc(-c4ccccn4)[nH]c3=O)[nH]c2c1 (stereo not given) | ? | -0.5% | 25.1µM* | -15.7% | i | -12.4%
O=C(NCCN[S+](=O)([O-])c1cccc(C(F)(F)F)c1)c1ccc(-c2cccc(C(F)(F)F)c2)cc1 | 28.2µM* | / | 39.8µM* | / | / | /
SMILES | NIH3T3 tox | hNpr1 antagonist | HEK293 tox | SNCA expr inh | Luciferase inh | SNCA viab count
COc1ccc(C(=O)N2C[C@@H](Oc3cccnc3)C[C@H]2C(=O)NC2CC2)c(OC)n1 | i | / | i | -4.5% | / | -4.6%
CC(=O)NC1(C)CCN(Cc2ccc(-c3ccc(Oc4ccccc4)cc3)cc2)C1 (stereo not given) | 12.6µM* | 17.8µM* | ? | 27.3%[87.6 µM] | 22.4µM* | -20.3%[87.6 µM]
COc1ccc(C(=O)N2CCC3(C2)C(=O)N(c2ccccc2)c2ccccc23)cc1 (stereo not given) | -18.1% | / | ? | 21.0% | / | -19.6%
Cc1ccc(-n2nc(C)c([C@@H]3C=C[C@@H](NCc4cccc(C#N)c4)C3)c2C)cc1Cl | ? | ? | 25.1µM* | ? | ? | ?
CC(=O)N(C1CC1)C1CCOC2(CCN(C(=O)CCCc3ccccc3)CC2)C1 (stereo not given) | -21.3% | 2.0% | ? | 25.7% | 28.2µM* | -1.3%
O=C(c1ccccc1F)N1CCC(C(=O)N2CCC(N3CCOC3=O)CC2)CC1 | -15.1% | / | -6.0% | -28.4% | / | -3.3%
CNC(=O)[C@@H]1C[C@H](Oc2ccccc2)CN1C(=O)C1CCC1 | i | 3.3% | -4.5% | -1.9% | i | 12.0%
CCNC(=O)N[C@@H]1C=C[C@@H](c2c(C)nn(-c3ccccc3[N+](=O)[O-])c2C)C1 | -25.6%[174 µM] | -27.2%[70.6 µM] | ? | 62.1%[87.6 µM] | ? | -0.5%[87.6 µM]
Cc1cc(=O)n(CC(=O)Nc2ccc(F)cc2)c(N2CCC(C)CC2)n1 | ? | -17.1% | ? | -14.0% | i | -2.9%
COc1cccc(F)c1-c1ncc2c(n1)OCCN(CC1CC1)C2=O | ? | 2.5%[70.6 µM] | 3.6%[172 µM] | 9.2%[87.6 µM] | i | -15.9%[87.6 µM]
C[S+](=O)([O-])c1ccc(-c2cc3c(ccn3Cc3ccncc3)c(N3CCOCC3)n2)cc1 | 6.31µM* | 0.9% | -15.6% | -14.7% | i | ?
CC1(C(=O)NCc2cccnc2)CCc2cnc(Nc3ccccc3)nc21 (stereo not given) | 25.1µM* | 2.0%[70.6 µM] | 89.1µM* | ? | i | ?
